Assay outcomes from PubChem.
Hits are enriched below; roughly 0.96% of the tested compounds scored in any of these assays.
A647 fluor: A647 region autofluorescence | Compound fluorescence, A647 channel (570/671 nm), Tris buffer | max dye-equivalent concentration, M | 59,000 tested, under 10 active | AID 592
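Compounds pinned into 100 mM Tris pH 8.0, 15 min at room temperature, then read with 570 nm excitation/671 nm emission filters. Fluorescence normalized to an on-plate six-point Alexa 647 standard curve, giving dye-equivalent concentration per compound concentration.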
Fluorescein autfl: compound autofluorescence in fluorescein spectral region; max fluorescein-equivalent concentration, M; 0.91% of 59,000 active; Compound autofluorescence, 480/540 nm, fluorescein-equivalent; hits give high values; in the data active = max fluorescein-equivalent concentration above about 10 nM; inconclusive = between about 1.1 nM and that limit
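Values reflect compound autofluorescence, normalized to fluorescein on the same plate and reported at each tested concentration. Conditions: 100 mM Tris pH 8.0, room temperature, 15 min, excitation 480 nm, emission 540 nm.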
TexasRed autofl: compounds fluorescent in Texas Red spectral region. Compound fluorescence, Texas Red channel, 547/618 nm; hits give high values. max dye-equivalent concentration, M. 0.06% of 59,000 active. AID 587; in the data active = max dye-equivalent concentration above about 10 nM; inconclusive = between about 1.1 nM and that limit
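Compound fluorescence was read after 15 min at room temperature in 100 mM Tris, pH 8.0, using 547 nm excitation and 618 nm emission across a concentration series. It was expressed as Texas Red dye-equivalent concentration from an on-plate standard curve.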
Rhodamine autofl: rhodamine region autofluorescence | Rhodamine-region fluorescence, 547/598 nm, Tris buffer; hits give high values | max dye-equivalent concentration, M | 0.05% of 59,000 active; in the data active = max dye-equivalent concentration above about 11 nM; inconclusive = between about 1.1 nM and that limit
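A six-point rhodamine series on each plate calibrates the signal. Compounds sit in 100 mM Tris (pH 8.0) for 15 min at ambient temperature before imaging through 547 nm/598 nm filters.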
Resorufin autofl: compounds fluorescent in resorufin spectral region | Compound fluorescence, resorufin region 547/598 nm, buffer; hits give high values | max dye-equivalent concentration, M | 0.04% of 59,000 active
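Compounds in 100 mM Tris, pH 8.0, incubated 15 min at room temperature, then fluorescence read at 547 nm excitation/598 nm emission. Signal converted to dye-equivalent concentration via an on-plate six-point resorufin standard curve, per compound concentration.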
A488 autofl: A488 region autofluorescence; compound autofluorescence, A488 spectral region, dye equivalency; Compound Type: qHTS ECL - MLSMR; max dye equivalency, M; 0.1% of 59,000 active
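Compound autofluorescence was read in 100 mM Tris pH 8.0 after 15 min at room temperature, ex 480 nm/em 540 nm. Intensities were converted to A488 dye-equivalent concentration using an on-plate six-point A488 standard curve.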
Each line names hits and unclear results; the compound was inactive in the other large screens. Unless noted, the rule behind the calls is not given here.

CC(=O)[C@@H]1[C@@H]2C(=O)N(Cc3ccccc3)C(=O)[C@@H]2C2c3ccccc3C=CN21 (some centres not stated)	Fluorescein autfl 1.5e-08M
C=CCn1c(=O)/c(=C/c2ccc(Cl)cc2)s/c1=C(/C#N)c1nnc2n1CCCCC2	none
COc1ccc(C2C(C(C)=O)=C(C)N=c3s/c(=C/c4ccc5c(c4)OCO5)c(=O)n32)cc1 (configuration not stated)	Fluorescein autfl 1.21e-08M
c1ccc(CC2CCN(c3nc4ccccc4n4nnnc34)CC2)cc1	Fluorescein autfl inconclusive
COc1cc(OC)c(/C=C2/C(=O)Nc3ccccc32)c(OC)c1	Fluorescein autfl inconclusive
CN1CCN([C@@H]2Cc3ccccc3Sc3ccc(Cl)cc32)CC1	Fluorescein autfl inconclusive
CC(C)(C(=O)O)c1ccc([C@@H](O)CCCN2CCC(C(O)(c3ccccc3)c3ccccc3)CC2)cc1	Fluorescein autfl inconclusive, TexasRed autofl inconclusive
CCCCCCCCCCCCC/C=C\[C@H](O)[C@H](N)CO	Fluorescein autfl inconclusive
COc1cc([C@@H]2[C@H]3CN(C)CC=C3C(C#N)=C(N)C2(C#N)C#N)cc2c1OCO2	Fluorescein autfl 1.1e-08M
Nc1n[nH]c2ccccc12	Fluorescein autfl inconclusive, TexasRed autofl 2.87e-08M, Rhodamine autofl 1.55e-08M, Resorufin autofl 1.07e-08M
C=CCOC(=O)C(C#N)c1nc2ccccc2nc1N1CCN(Cc2ccccc2)CC1 (configuration not stated)	Fluorescein autfl inconclusive, TexasRed autofl inconclusive
CC(=O)N1CCN(c2ccc(N=Cc3c(O)n(Cc4ccccc4)c(=O)[nH]c3=O)cc2)CC1	Fluorescein autfl 1.89e-08M
CC(C)c1nnc(NC(=O)CCC(=O)NCc2ccc3c(c2)OCO3)s1	Fluorescein autfl 1.3e-07M, A488 autofl inconclusive
CCCOc1ccc(/C=c2\sc3nc(-c4ccco4)nn3c2=O)cc1OCC	Fluorescein autfl 3.2e-08M, A488 autofl inconclusive
Cc1ccccc1/C=C\C1=NCCN1	Fluorescein autfl inconclusive
O=C(O)CC[C@@H](NC(=O)c1ccccc1C(=O)O)C(=O)O	Fluorescein autfl inconclusive
COc1cc(O)c2c(O)c3c(c4c2c1[C@@]1(C4)C(C)=CCCC1(C)C)[C@H](O)[C@@]1(O)CC(=O)C(C(N)=O)=C(O)[C@]1(O)C3=O	Fluorescein autfl 2.1e-08M
COC(=O)[C@H](N)Cc1ccc(Cl)cc1	none
CCN1C(=O)/C(=C/N2CCc3ccccc32)SC1=S	Fluorescein autfl 2.2e-07M, A488 autofl 1.3e-08M
Cc1ccc(Cn2c(=N)c(C(=O)NCc3ccco3)cc3c(=O)n4ccccc4nc32)cc1	Fluorescein autfl inconclusive
CC1(C)Cc2c(C#N)c(N)sc(=S)c2CS1	Fluorescein autfl 1.1e-08M
Cc1cc(N=Cc2c(O)n(-c3ccc4c(c3)OCO4)c(=O)c3ccccc23)ccn1	Fluorescein autfl inconclusive, TexasRed autofl inconclusive
N#Cc1c(N)sc(=S)c2c1CCCCC2	Fluorescein autfl 3.35e-08M
CC(=O)S[C@H]1CC2=CC(=O)CC[C@@]2(C)[C@H]2CC[C@@]3(C)[C@H](CC[C@]34CCC(=O)O4)[C@@H]12	Fluorescein autfl 4.95e-08M, TexasRed autofl 1.04e-08M, Rhodamine autofl inconclusive, Resorufin autofl inconclusive, A488 autofl inconclusive
N.N.N.N.N.N.N.N.N.N.N.N.N.N.O.O.[Ru].[Ru].[Ru]	TexasRed autofl inconclusive
c1ccc(N2CCN(c3nc4ccccc4n4nnnc34)CC2)cc1	Fluorescein autfl 1.85e-08M
Cc1c(N=Cc2ccc(Cl)o2)c(=O)n(-c2ccccc2)n1C	Fluorescein autfl inconclusive
Nc1c2c(nc3ccccc13)CCC[C@H]2O	none
Cn1c(=O)[nH]c(=O)c2c1nc(NCc1ccccc1)n2CC(O)c1ccccc1 (configuration not stated)	Fluorescein autfl 3.56e-08M, A488 autofl inconclusive
COc1c2c(nc3ccccc13)O[C@@H]([C@@](C)(O)CO)C2	TexasRed autofl inconclusive
CCN(CC)c1ccc2cc(C(=O)Nc3ccc(-n4cnnn4)c(OC)c3)c(=O)oc2c1	Fluorescein autfl 6.71e-07M, A488 autofl 3.42e-08M
Nc1ncnc2c1nc(Sc1ccc(Cl)cc1)n2[C@@H]1O[C@H]2COP(=O)(O)O[C@@H]2[C@H]1O	TexasRed autofl inconclusive
CCN1C(=O)C2(C(C#N)=C(N)Oc3cc(C)oc(=O)c32)c2ccccc21 (configuration not stated)	TexasRed autofl inconclusive
CCOC(=O)C(C(=O)OCC)c1cc(Br)c2noc3c2c1C(=O)c1ccccc1-3	Fluorescein autfl 2.56e-07M, A488 autofl 1.25e-08M
COc1cccc(NS(=O)(=O)c2ccc(S(=O)(=O)N3CCOCC3)cc2)c1	Fluorescein autfl 1.08e-08M
Cc1cccc(OCC(=O)NCC(=O)n2nc(C)cc2C)c1	Fluorescein autfl 1.19e-08M
O=C(O)[C@@H]1CCCN[C@H]1C(=O)O	TexasRed autofl inconclusive
CCCC1C2CN(C(C)C)CC=C2C(C#N)=C(N)C1(C#N)C#N (configuration not stated)	Fluorescein autfl 5.1e-08M, TexasRed autofl inconclusive, A488 autofl inconclusive
Cc1cccc(-n2c(O)c(C=Nc3ccc4c(c3)OCO4)c3ccccc3c2=O)n1	Fluorescein autfl 5.84e-08M, A488 autofl inconclusive
COc1cccc(N2C(=O)C3CC=C(Cl)CC3C2=O)c1 (configuration not stated)	Fluorescein autfl 1.5e-08M
CCOC(=O)C1CCN(c2nc3ccccc3nc2C(C#N)C(=O)OC(C)COC)CC1 (configuration not stated)	Fluorescein autfl inconclusive
CCOC(=O)N1CCc2c(sc3c2C(=O)NC(c2ccc(-c4ccc(Cl)cc4)o2)N3)C1 (configuration not stated)	none
C=C/C(C)=C/[C@]1(C)SC(=O)C(C)=C1O	Fluorescein autfl inconclusive
COc1ccccc1/C=c1\sc2nc(-c3ccncc3)nn2c1=O	Fluorescein autfl 1.49e-08M
CC[C@H](C)C(=O)O[C@@H]1CCC=C2C=C[C@H](C)[C@@H](CC[C@H]3C[C@@H](O)CC(=O)O3)[C@H]21	none
COc1ccccc1C1C=C(c2ccc(Cl)cc2)Nc2nc(N3C(=O)CCC3=O)nn21 (configuration not stated)	Fluorescein autfl inconclusive
COc1ccccc1C[C@@H](Cc1nc2ccccc2[nH]1)c1nc2ccccc2[nH]1	Fluorescein autfl inconclusive
CCOC(=O)C1CCCN(c2nc3ccccc3nc2C(C#N)C(=O)OC(C)C)C1 (configuration not stated)	Fluorescein autfl 2.27e-07M, A488 autofl 1.35e-08M
C=C1CC[C@@H]2[C@](C)(CC[C@@H](O)[C@]2(C)CO)[C@@H]1C/C=C1/C(=O)OC[C@H]1O	none
O=C1c2ccccc2-c2onc3ccc(NCc4ccco4)c1c23	Fluorescein autfl 1.21e-06M, TexasRed autofl 1.78e-08M, Rhodamine autofl 1.99e-08M, Resorufin autofl 1.71e-08M, A488 autofl 5.37e-08M
